Rows were chosen to be rich in hits. Some 21% of all compounds tested hit in one or more screens of this group.
TDP1 cell noCPT: qHTS for Inhibitors of human tyrosyl-DNA phosphodiesterase 1 (TDP1): qHTS in cells in absence of CPT; DT40 Tdp1-/- hTDP1 cells, no CPT, ATP luminescence, 48 h; Potency, µM (series often up to 46.2 µM), actives largely listed as inhibitors; 420,000 tested, 15% active; AID 686978, 2013; note: nearly all actives have a fitted effect of over 55% in size
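Luminescent ATP content (CellTiter-Glo) served as the growth readout. Knockout chicken DT40 cells expressing human TDP1 were exposed to compounds without camptothecin for a minimum 48 hr at 37 °C.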
TDP1 cell CPT: qHTS for Inhibitors of human tyrosyl-DNA phosphodiesterase 1 (TDP1): qHTS in cells in presence of CPT; chicken DT40 Tdp1-/-;hTDP1 cells + 20 nM CPT, ATP luminescence, 48 h; Potency, µM (titrated, usually from 46.2 µM), hits mostly inhibitors; 420,000 tested, 12% active; AID 686979, 2013; note: nearly all actives have a fitted effect of over 55% in size
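Chicken DT40 Tdp1-/- cells complemented with human TDP1, 400 cells/well, exposed to compounds plus 20 nM camptothecin for at least 48 h at 37 C; viability read as ATP content by CellTiter-Glo luminescence.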
D3 antag: qHTS of D3 Dopamine Receptor Antagonist: qHTS; D(3) dopamine receptor (Homo sapiens), P35462; D3R cells, DiscoveRx beta-arrestin luminescence, antagonist mode; active compounds read low; max response, negative = inhibition, %; 360,000 tested, 2.5% active; in the data active = max response below about -50%; inconclusive = no clear call, values can overlap the other calls
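Cells plated overnight at 1500 cells/well, then exposed to library compounds with dopamine controls for 90 minutes at 37 degrees C. DiscoveRx reagent added for 30–60 minutes at room temperature; luminescence read, quantitative HTS format.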
IL-1B inflam inh: qHTS for Inhibitors of Inflammasome Signaling: IL-1-beta AlphaLISA Primary Screen; activity change, % at 57.5 µM; THP-1 LPS/ATP IL-1B secretion, AlphaLISA, 16 h; active compounds read low; 360,000 tested, 4.7% active; in the data active = activity change below about -50%; inconclusive = mostly about -30% to -49%
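Secreted IL-1B measured by AlphaLISA bead assay after 16 h compound exposure of THP-1 cells; compounds (final up to 57.5 uM) added 1 h before LPS (250 ng/mL) and ATP (1.25 mM) stimulation; lower signal means less secretion.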
D3 ag: qHTS of D3 Dopamine Receptor Agonist: qHTS. AID 652048, 2013. max activation, %. D3R DiscoveRx beta-arrestin cells, luminescence, 90 min. D(3) dopamine receptor (Homo sapiens), P35462. 410,000 tested, 0.58% active; in the data active = max activation above about 30%
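Agonist mode: compounds and dopamine controls were applied to plated cells for 90 min at 37 degrees C after an overnight attachment at 1500 cells/well. Luminescent read-out followed 30 - 60 minutes at room temperature with DiscoveRx detection reagent.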
ClpP mod: qHTS Assay for Activators of ClpP; ATP-dependent Clp protease proteolytic subunit (Bacillus subtilis (strain 168)), P80244; purified B. subtilis ClpP, FRET peptide cleavage, 20 min; Potency, µM (doses to about 57.5 µM); 340,000 tested, 1.9% active; AID 651965, 2013; active = well fitted falling curve with a large enough effect; inconclusive = small, poorly fitted or top-dose-only effect; inactive = no such curve, though single readings can be large or run the other way; note: the source files actives as falling curves though it sought activators and does not explain the sign; nearly all actives have a fitted effect of over 65% in size
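Buffer: 100 mM Tris/HCl pH8, 100 mM KCl, 0.05% low protease BSA, 2.5% glycerol, 0.01% Tween-20. ClpP 10 microg/mL final; 20 min RT; delta FRET normalized to ADEP and DMSO controls.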
A number is an active result; – = inactive; ? = inconclusive; · = not tested or not shown; ! = not active in a repeat. Unless noted, calls come from the whole dose curve; as a rule, active = well fitted inhibition curve with a large enough effect; inconclusive = small, poorly fitted or top-dose-only effect; inactive = flat fitted curve, though single readings scatter.

SMILES	TDP1 cell noCPT	TDP1 cell CPT	D3 antag	IL-1B inflam inh	D3 ag	ClpP mod
FC(F)(F)c1cccc(-c2cc3nc(NC4CCCCC4)ccn3n2)c1	?	21µM	–	–	–	–
C/C=C/C(=O)Nc1cccc(C2=NOC3(C2)C[C@@H](C(N)=O)N(C(=O)C(c2ccccc2)c2ccccc2)C3)c1 (stereo partly specified)	?	?	–	–	–	–
CCOC(=O)Nc1ccc2c(c1)N(C(=O)CCN(CC)CC)c1ccccc1CC2	?	?	–	?	–	–
CC1CCN(S(=O)(=O)c2ccc3c(c2)N(CC(=O)NCCN(C)C)C(=O)CS3)CC1	–	–	·	·	–	–
C=CCn1c(C(C)NC(=O)C(C)(C)C)nc2ccccc21 (stereo unspecified)	–	–	-52	–	–	–
CCOC(=O)C1CCN(C(c2cc3c(C)ccc(C)c3[nH]c2=O)c2nnnn2C2CCCCC2)CC1 (stereo unspecified)	?	28µM	–	–	–	–
CCCC(=O)Nc1ccc2c(c1)nc(CN1CCN(C(=O)OCC)CC1)n2C(C)C	0.065µM	0.65µM	·	·	–	–
CN(Cc1ccccc1)C(=O)CCC1CCN(C(=O)CCC(F)(F)F)CC1	?	?	–	–	–	–
COc1ccc(N(CC(=O)NCc2ccco2)S(=O)(=O)c2ccc(C)cc2)cc1OC	–	–	–	–	–	–
Cc1ccc(-n2nc3c(N4CCC(C(=O)NC5CCCCC5)CC4)nnc(C)c3c2C)cc1	11.6µM	?	·	·	–	–
Cc1cccc(NC(=O)Cn2cc(C(=O)c3ccco3)c3ccccc32)c1C	–	?	·	·	–	–
COc1ccccc1/C=C/CN1CCN(Cc2ccc(C)o2)C(CCO)C1 (stereo unspecified)	?	?	-77	–	–	·
COc1ccc(Cn2cc(S(=O)(=O)c3ccc(C)cc3)c(=O)c3cc(F)ccc32)cc1	–	–	·	·	–	–
O=C(CCN1C(=O)c2ccccc2S1(=O)=O)Nc1ccc(C(=O)O)cc1	–	–	–	–	–	–
CCC(=O)Nc1ccc2c(c1)nc(CN1CCCCC1)n2C	–	–	–	–	–	–
C=CCOC(=O)C1=C[C@@H](c2ccc(C(F)(F)F)cc2)[C@H](CCCO)[C@@H](OCC)O1	11.6µM	23.1µM	–	–	–	–
CCCN(CCC)CCNC(=O)c1cc2c(-c3ccccc3F)nn(C)c2s1	?	?	–	-92	–	–
CCOC(=O)Nc1cc(C)ccc1OC	–	–	–	–	–	–
CCCCCC(=O)Nc1cccc(S(=O)(=O)NC2=NCCCCC2)c1	–	–	–	–	–	–
CCOc1ccc(-n2c(SCC(=O)c3ccccc3)nc3c([nH]c4ccccc43)c2=O)cc1	?	?	·	·	–	–
Cc1nn(CCC(=O)Nc2ccc(Cl)cc2)c(C)c1S(=O)(=O)N1CCCCC1	15µM	21µM	·	·	–	–
CCn1c2ccccc2c2nnc(SCCN3CCCCC3)nc21	?	26µM	?	?	–	–
COc1cc(CN(C(=O)COc2ccc(Cl)cc2)c2ccccn2)cc(OC)c1OC	8.2µM	18µM	·	·	–	–
CC(=O)N(C)c1ccc(N=Nc2c(C)[nH]n(-c3ccccc3)c2=O)cc1	?	?	–	–	–	–
Cn1cccc1C(=O)N1CCC[C@@]2(CCN(c3ccccc3)C2)C1	26µM	?	·	·	·	·
SMILES	TDP1 cell noCPT	TDP1 cell CPT	D3 antag	IL-1B inflam inh	D3 ag	ClpP mod
O=S(=O)(c1ccc(OCC(O)CNC23CC4CC(CC(C4)C2)C3)c(Cl)c1)N1CCOCC1 (stereo unspecified)	16µM	?	–	-78	–	·
Cc1ccc(-c2csc(C(C)(O)c3ccc(F)c(F)c3)n2)cc1C (stereo unspecified)	–	?	-69	–	–	–
CCOc1ccc(S(=O)(=O)N2CCC(N3CCN(Cc4ccc(C)cc4)C(=O)C3=O)CC2)cc1	–	–	·	·	–	–
Cc1ccc(Cn2c(CCNC(=O)c3cccc(C)c3)nc3ccccc32)cc1	?	18µM	·	·	–	22µM
CC(C)(Oc1ccc(Br)cc1)C(=O)Nc1cc(-c2nc3ccccc3[nH]2)ccc1Cl	·	·	·	·	–	–
CCN(CC)S(=O)(=O)c1ccc2nc(NC(=O)c3cccs3)sc2c1	?	?	-56.3	–	–	?
COc1ccccc1N1CCN(CC(C)N(C(=O)C2CCCCC2)c2ccccn2)CC1 (stereo unspecified)	?	–	-70	–	–	–
Cc1cc(-c2nnc(CCC(=O)NC(C)c3cccc4ccccc34)o2)no1 (stereo unspecified)	–	–	–	–	–	–
Cc1cc(C)c2c(N)c(C(=O)NN)sc2n1	?	?	–	?	–	–
O=C(CCN1CCN(c2ccccc2F)CC1)Nc1ccccc1Cl	–	–	?	–	–	–
NC(=O)c1cc(-c2ccccc2)nc(N2CCCCCC2)n1	?	?	–	–	–	–
Cc1nc2ccccc2c(=O)n1/N=C/c1ccc(F)cc1	–	–	–	–	–	–
C/C(=N\O)c1ccc2c(c1)OCCO2	3.7µM	–	–	–	–	–
Cc1cccc(N(C)C(=O)Cn2c(=O)oc3cc(S(=O)(=O)N4CCCCC4)ccc32)c1	–	–	·	·	–	–
CC(Sc1nnc(C(F)(F)F)n1C)C(=O)Nc1ccc(S(N)(=O)=O)cc1 (stereo unspecified)	–	–	–	–	–	–
CCOc1ccc(NC(=O)Cn2cc(C(=O)c3cccs3)c3ccccc32)cc1	?	?	·	·	–	–
Cc1cc(C)n(-c2cc(N3CCN(S(=O)(=O)c4ccc(Br)cc4)CC3)ccc2[N+](=O)[O-])n1	11.6µM	11.6µM	–	–	–	–
COc1ccc(Nc2ncc3c(n2)CC(c2ccc(OC)cc2)CC3=O)cc1 (stereo unspecified)	12µM	?	–	–	–	–
CC(C)CCNC(=O)c1cnn2c(C(F)(F)F)cc(-c3ccco3)nc12	32µM	11µM	–	–	–	–
Cc1cc2[nH]c(=O)c(=O)[nH]c2cc1S(=O)(=O)N(C)C1CCCCC1	21µM	21µM	–	–	–	–
NS(=O)(=O)c1ccc(N=Nc2cc3ccccc3c(C(=O)O)c2O)cc1	1.1µM	0.4µM	·	·	·	–
COc1ccc(OC)c(C(c2nnnn2C2CCCC2)N2CCN(c3ccc(F)cc3)CC2)c1 (stereo unspecified)	?	?	–	–	–	–
CCOC(=O)c1ccc(N2C(=O)CC(N(C)CCc3ccc(OC)c(OC)c3)C2=O)cc1 (stereo unspecified)	?	16µM	–	–	–	–
O=C(Cc1cccs1)Nc1cccc(-c2nnc(-c3ccco3)o2)c1	12µM	16µM	–	?	–	·

High-throughput results as filed in PubChem.
